Experimental data: the supplement of paper PMC12645437, “Orthogonal IMiD-Degron Pairs Induce Selective Protein Degradation in Cells” (ACS Chemical Biology, 2025)
The full ranking holds about 8,300 sequences; the median of “log2 fold change of degron read counts, EGFP-low vs EGFP+ sorted cells (limma voom), compound-induced degradation” is about -1.1, and the highest 2% start at about 3.2. For the sample, the highest values were picked, then their nearest neighbours and some sequences at random.

T1: CRBN, Q96SW2
T1 chain: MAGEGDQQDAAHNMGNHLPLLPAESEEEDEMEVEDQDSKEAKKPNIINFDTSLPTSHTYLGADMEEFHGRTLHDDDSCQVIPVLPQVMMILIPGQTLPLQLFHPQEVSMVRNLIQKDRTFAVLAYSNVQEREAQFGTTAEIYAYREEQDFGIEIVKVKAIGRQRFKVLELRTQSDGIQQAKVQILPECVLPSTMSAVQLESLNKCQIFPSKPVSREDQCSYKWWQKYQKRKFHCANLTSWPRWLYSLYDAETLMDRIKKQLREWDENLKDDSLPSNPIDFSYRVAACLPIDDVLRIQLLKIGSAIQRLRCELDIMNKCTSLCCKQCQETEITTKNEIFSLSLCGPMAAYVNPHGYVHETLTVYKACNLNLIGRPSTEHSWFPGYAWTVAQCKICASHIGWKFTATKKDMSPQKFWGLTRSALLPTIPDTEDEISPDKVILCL


Target: T1, CRBN, Q96SW2
Test: log2 fold change of degron read counts, EGFP-low vs EGFP+ sorted cells (limma voom), compound-induced degradation; higher = more compound-induced degradation of the degron-EGFP fusion; degrons are variants of IKZF1/3 zinc finger 2; compound dose not given here
Conditions: Jurkat, 18 h
[1] = compound: compound 19 (5-tert-butyl-thalidomide)
[2] = compound: compound 22 (5-morpholino-thalidomide)
[3] = compound: compound 33 (diphenyl IMiD analogue)
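Also: pooled lentiviral library of zinc finger degron-EGFP fusions in mCherry-positive Jurkat cells, FACS-sorted after compound exposure, with degron abundance counted by next-generation sequencing.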

Sequence	log2 fold change of degron read counts [1]	log2 fold change of degron read counts [2]	log2 fold change of degron read counts [3]	log2 fold change of degron read counts (compound: thalidomide)
FDCPVCGAEFTQKGNLLRHIKL [46F_47D_49P_50V_52G_53A_54E_55F_67L_, Q9UKT9]	-0.42	-1.74	0.6	0.131
FSCDVCGAAFTQKGNLLRHIKL [46F_47S_49D_50V_52G_53A_54A_55F_67L_, Q9UKT9]	1.56	1.45	1.14	-0.292
LICEICGFTCTQKGNLLRHIKL [46L_47I_49E_50I_52G_53F_54T_55C_67L_, Q9UKT9]	0.795	2.24	2.34	3.13
FWCEICGAPFTQKGNLLRHIKL [46F_47W_49E_50I_52G_53A_54P_55F_67L_, Q9UKT9]	3.82	3.42	2.64	1.23
FQCEICGADFTQKGNLLRHIKL [46F_47Q_49E_50I_52G_53A_54D_55F_67L_, Q9UKT9]	-0.47	0.00637	1.29	3
FNCEQCGAPFTQKGNLLRHIKL [46F_47N_49E_50Q_52G_53A_54P_55F_67L_, Q9UKT9]	-1.19	-2	-2.69	-2.17
FQCEICGRPFTQKGNLLRHIKL [46F_47Q_49E_50I_52G_53R_54P_55F_67L_, Q9UKT9]	-0.793	-0.383	-1.07	1.31
FICEICGAPFTQKGNLLRHIKL [46F_47I_49E_50I_52G_53A_54P_55F_67L_, Q9UKT9]	2.83	3.53	2.76	3.43
FWCEICGADFTQKGNLLRHIKL [46F_47W_49E_50I_52G_53A_54D_55F_67L_, Q9UKT9]	0.346	0.98	-0.492	-1.5
FQCEICGAPFTQKGNLLRHIKL [46F_47Q_49E_50I_52G_53A_54P_55F_67L_, Q9UKT9]	3.69	3.61	2.03	3.72
FGCEICGAPFTQKGNLLRHIKL [46F_47G_49E_50I_52G_53A_54P_55F_67L_, Q9UKT9]	1.88	0.802	-0.557	-0.51
FWCEICGRPFTQKGNLLRHIKL [46F_47W_49E_50I_52G_53R_54P_55F_67L_, Q9UKT9]	1.92	0.403	0.52	-0.912
FNCEICGADFTQKGNLLRHIKL [46F_47N_49E_50I_52G_53A_54D_55F_67L_, Q9UKT9]	-1.15	-2.31	-1.14	-1.4
FICEICGADFTQKGNLLRHIKL [46F_47I_49E_50I_52G_53A_54D_55F_67L_, Q9UKT9]	-2.33	-0.887	-0.381	0.298
FNCEICGAPFTQKGNLLRHIKL [46F_47N_49E_50I_52G_53A_54P_55F_67L_, Q9UKT9]	3.39	2.54	0.567	1.58
LYCNQCGFFCTQKGNLLRHIKL [46L_47Y_49N_50Q_52G_53F_54F_55C_67L_, Q9UKT9]	-0.205	-0.821	-0.706	-0.795
FFCDICGAGFTQKGNLLRHIKL [46F_47F_49D_50I_52G_53A_54G_55F_67L_, Q9UKT9]	2.9	1.78	0.35	-0.766

Sequence	log2 fold change of degron read counts [1]	log2 fold change of degron read counts [2]	log2 fold change of degron read counts [3]	log2 fold change of degron read counts (compound: thalidomide)
FQCNQCGHIFTQKGNLLRHIKL [46F_47Q_49N_50Q_52G_53H_54I_55F_67L_, Q9UKT9]	-2.78	-2.92	-2.91	-2.7
FICNQCGAAFTQKGNLLRHIKL [46F_47I_49N_50Q_52G_53A_54A_55F_67L_, Q9UKT9]	-2.19	-0.99	-0.297	-0.649
LCCEICGFNCTQKGNLLRHIKL [46L_47C_49E_50I_52G_53F_54N_55C_67L_, Q9UKT9]	-0.957	-1.02	0.0485	0.0948
FECPICGAKFTQKGNLLRHIKL [46F_47E_49P_50I_52G_53A_54K_55F_67L_, Q9UKT9]	0.543	-0.648	0.0161	3
FSCNICGAEFTQKGNLLRHIKL [46F_47S_49N_50I_52G_53A_54E_55F_67L_, Q9UKT9]	-0.854	0.252	0.443	0.069
FFCEICGAPFTQKGNLLRHIKL [46F_47F_49E_50I_52G_53A_54P_55F_67L_, Q9UKT9]	3.4	3.34	2.28	1.95
FYCEICGAPFTQKGNLLRHIKL [46F_47Y_49E_50I_52G_53A_54P_55F_67L_, Q9UKT9]	3.86	3.74	3.06	2.44
FVCEICGAPFTQKGNLLRHIKL [46F_47V_49E_50I_52G_53A_54P_55F_67L_, Q9UKT9]	3.26	3.62	2.49	3.65
FMCEICGAPFTQKGNLLRHIKL [46F_47M_49E_50I_52G_53A_54P_55F_67L_, Q9UKT9]	3.59	3.43	3.13	2.94
FMCEICGADFTQKGNLLRHIKL [46F_47M_49E_50I_52G_53A_54D_55F_67L_, Q9UKT9]	-1.98	-1.6	1.99	-0.153
FFCEICGHPFTQKGNLLRHIKL [46F_47F_49E_50I_52G_53H_54P_55F_67L_, Q9UKT9]	0.211	-0.726	-0.864	-1.23
FYCEQCGAPFTQKGNLLRHIKL [46F_47Y_49E_50Q_52G_53A_54P_55F_67L_, Q9UKT9]	1.97	1.06	0.568	-1.07
FVCEICGADFTQKGNLLRHIKL [46F_47V_49E_50I_52G_53A_54D_55F_67L_, Q9UKT9]	-1.49	-0.553	-0.517	0.943
FMCEICGHPFTQKGNLLRHIKL [46F_47M_49E_50I_52G_53H_54P_55F_67L_, Q9UKT9]	-1.77	-1.41	0.426	-0.396
FFCEICGADFTQKGNLLRHIKL [46F_47F_49E_50I_52G_53A_54D_55F_67L_, Q9UKT9]	0.436	1.48	-0.411	-0.679
FYCEICGADFTQKGNLLRHIKL [46F_47Y_49E_50I_52G_53A_54D_55F_67L_, Q9UKT9]	1.04	1.57	0.298	-1.13
FVCEICGAMFTQKGNLLRHIKL [46F_47V_49E_50I_52G_53A_54M_55F_67L_, Q9UKT9]	0.202	0.968	1.67	2.16
